# Several values for one entry are separate records, joined by “and”; a condition that tells them apart may be missing. Equal entries are not always repeated. Results filed as inconclusive are left out. Where a call stands in place of a potency, no number is given. Where a structure was tested more than once in an assay, its records may differ in their call. Activity calls are given as the source filed them. Unless noted, calls follow the shape of the dose curve; as a rule, active = well fitted curve in the direction sought with a large enough effect in the repeat runs; inconclusive = weak or mixed curves; inactive = no such curve, though single readings can be large; an effect the other way counts as inactive or inconclusive.
# Assays:
# [1] = qHTS assay to test for compound auto fluorescence at 535 nm (green) in HEK293 cells (AID 720680)
# [2] = qHTS assay to test for compound auto fluorescence at 460 nm (blue) in HEK293 cell free culture (AID 720681)
# Procedure, shortened: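 Blue fluorescence (Ex 405/Em 460 nm, triamterene-equivalent) was read immediately after pin transfer of compound or DMSO into medium (DMEM, 10% FBS) without cells.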
# [3] = qHTS assay to test for compound auto fluorescence at 535 nm (green) in HEK293 cell free culture (AID 720682)
# Procedure, shortened: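 Measurement is a direct plate read of green fluorescence (485 nm in, 535 nm out) after compound addition to serum-supplemented DMEM lacking cells, with fluorescein used to express intensities.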
# [4] = qHTS assay to test for compound auto fluorescence at 590 nm (red) in HEK293 cell free culture (AID 720683)
# Procedure, shortened: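 Red-channel autofluorescence of compounds in culture medium (DMEM, 10% FBS), no cells, measured at 540/590 nm. Rose Bengal sodium is the reference fluorophore for equivalence.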
# [5] = qHTS assay to test for compound auto fluorescence at 590 nm (red) in HepG2 cell free culture (AID 720684)
# Procedure, shortened: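 Plate contents were MEM with 10% FBS plus test compound or DMSO, no cells. Fluorescence was recorded with 540 nm excitation and 590 nm emission.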
# [6] = qHTS assay to test for compound auto fluorescence at 460 nm (blue) in HepG2 cell free culture (AID 720685)
# Procedure, shortened: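 Compound (23 nL) or DMSO pinned into cell-free MEM with 10% FBS; blue fluorescence read at 405/460 nm excitation/emission, expressed as auto-fluorescence equivalency to triamterene.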
# [7] = qHTS assay to test for compound auto fluorescence at 535 nm (green) in HepG2 cell free culture (AID 720686)
# [8] = qHTS assay to test for compound auto fluorescence at 460 nm (blue) in HepG2 cells (AID 720687)
# Procedure, shortened: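 Blue-channel autofluorescence (Ex/Em 405/460 nm, triamterene-equivalent) was measured after 1 hr compound exposure at 37 C, 5% CO2. Cells were HepG2, plated overnight at 37 C in MEM plus 10% FBS.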
# [9] = target: Glucocorticoid receptor (Homo sapiens) (UniProt P04150); assay: qHTS assay to identify small molecule agonists of the glucocorticoid receptor (GR) signaling pathway (AID 720691; active = well fitted activation curve with a large enough effect in the signal ratio in the repeat runs, not every such curve was filed as active; the % refers to the signal ratio)
# Procedure, shortened: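 GR-bla HeLa cells (beta-lactamase reporter under glucocorticoid response element) were plated 4 h at 37 C/5% CO2, given compounds in DMSO, and incubated 18 h at 37 C. LiveBLAzer B/G FRET substrate was added for 2 h at room temperature, then fluorescence intensity read.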
# [10] = target: Glucocorticoid receptor (Homo sapiens) (UniProt P04150); assay: qHTS assay to identify small molecule antagonists of the glucocorticoid receptor (GR) signaling pathway (AID 720692; active = well fitted inhibition curve with a large enough effect in the signal ratio in the repeat runs, not every such curve was filed as active; the % refers to the signal ratio; also: potency is read from the fitted curve at half-maximal effect)
# Procedure, shortened: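 GR-bla HeLa cells (beta-lactamase reporter under glucocorticoid response element) were pre-plated 4 h at 37 C, treated with compounds plus 5 nM dexamethasone (final) for 18 h, then read by LiveBLAzer B/G FRET fluorescence after 2 h.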
# [11] = qHTS assay for identifying genotoxic compounds that show differential cytotoxicity against isogenic chicken DT40 cell lines with known DNA damage response pathways - wild type cell line (AID 743012); also: nearly all actives have a fitted effect of over 60% in size; also: potency is read from the fitted curve at half-maximal effect
# Procedure, shortened: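 Parental DNA repair-proficient DT40 cells, 300 per well, were pre-incubated ~0.5 h at 37 C/5% CO2, pin-dosed with compounds in DMSO, then incubated 40 h. Viability was read as CellTiter-Glo luminescence after 30 min at room temperature.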
# [12] = qHTS assay for identifying genotoxic compounds that show differential cytotoxicity against isogenic chicken DT40 cell lines with known DNA damage response pathways - Rev3 mutant cell line (AID 743014); also: nearly all actives have a fitted effect of over 55% in size; also: potency is read from the fitted curve at half-maximal effect
# [13] = qHTS assay for identifying genotoxic compounds that show differential cytotoxicity against isogenic chicken DT40 cell lines with known DNA damage response pathways - Rad54/Ku70 mutant cell line (AID 743015); also: nearly all actives have a fitted effect of over 60% in size; also: potency is read from the fitted curve at half-maximal effect
# [14] = qHTS assay to identify small molecule antagonists of the androgen receptor (AR) signaling pathway - cell viability counter screen (AID 743033; also: nearly all actives have a fitted effect of over 45% in size)
# [15] = qHTS assay to identify small molecule antagonists of the androgen receptor (AR) signaling pathway using the MDA cell line - cell viability counter screen (AID 743041; also: nearly all actives have a fitted effect of over 45% in size)
# Procedure, shortened: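 R1881-driven MDA-kb2 AR-luc cells, 3,000/well, were dosed with library compounds for 16 h; cell health came from CellTiter-Fluor fluorescence in the reporter wells.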
# [16] = qHTS assay to identify small molecule antagonists of the thyroid receptor (TR) signaling pathway - cell viability counter screen (AID 743064); also: nearly all actives have a fitted effect of over 50% in size; also: potency is read from the fitted curve at half-maximal effect
# Procedure, shortened: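 Compounds were tested on GH3.TRE-Luc cells in the presence of T3 at 1 nM final. Following 23.5 h at 37 °C, cell viability was quantified by CellTiter-Fluor.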
# [17] = qHTS assay to identify small molecule antagonists of the thyroid receptor (TR) signaling pathway (AID 743065); also: nearly all actives have a fitted effect of over 55% in size; also: potency is read from the fitted curve at half-maximal effect
# Procedure, shortened: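 Antagonism measured as loss of luciferase signal in GH3 cells stably carrying a TRE-luciferase reporter, co-treated with compound and T3 (1 nM final) for 23.5 h at 37 C. Viability was read in the same well by CellTiter-Fluor.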
# [18] = target: Androgen receptor (Homo sapiens) (UniProt P10275); assay: qHTS assay to identify small molecule antagonists of the androgen receptor (AR) signaling pathway (AID 743035; active = well fitted inhibition curve with a large enough effect in the signal ratio in the repeat runs, not every such curve was filed as active; the % refers to the signal ratio; also: potency is read from the fitted curve at half-maximal effect)
# Procedure, shortened: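 HEK293 cells stably carrying a UAS-driven beta-lactamase reporter (AR-UAS-bla GripTite) were plated for 4 h at 37C, then given compound and the agonist R1881 and incubated 16 h. Reporter activity was read by LiveBLAzer B/G FRET fluorescence after 2 h at room temperature.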
# [19] = target: Androgen receptor (Homo sapiens) (UniProt P10275); assay: qHTS assay to identify small molecule antagonists of the androgen receptor (AR) signaling pathway using the MDA cell line (AID 743042; also: nearly all actives have a fitted effect of over 55% in size)
# Procedure, shortened: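 Antagonist mode: compounds plus R1881 agonist added to MDA-kb2 AR-luc cells, incubated 16 h at 37C. Luciferase reporter luminescence quantified, with multiplexed CellTiter-Fluor readout for cell viability.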
# Sequence of Glucocorticoid receptor (Homo sapiens) (P04150 whole entry, looked up): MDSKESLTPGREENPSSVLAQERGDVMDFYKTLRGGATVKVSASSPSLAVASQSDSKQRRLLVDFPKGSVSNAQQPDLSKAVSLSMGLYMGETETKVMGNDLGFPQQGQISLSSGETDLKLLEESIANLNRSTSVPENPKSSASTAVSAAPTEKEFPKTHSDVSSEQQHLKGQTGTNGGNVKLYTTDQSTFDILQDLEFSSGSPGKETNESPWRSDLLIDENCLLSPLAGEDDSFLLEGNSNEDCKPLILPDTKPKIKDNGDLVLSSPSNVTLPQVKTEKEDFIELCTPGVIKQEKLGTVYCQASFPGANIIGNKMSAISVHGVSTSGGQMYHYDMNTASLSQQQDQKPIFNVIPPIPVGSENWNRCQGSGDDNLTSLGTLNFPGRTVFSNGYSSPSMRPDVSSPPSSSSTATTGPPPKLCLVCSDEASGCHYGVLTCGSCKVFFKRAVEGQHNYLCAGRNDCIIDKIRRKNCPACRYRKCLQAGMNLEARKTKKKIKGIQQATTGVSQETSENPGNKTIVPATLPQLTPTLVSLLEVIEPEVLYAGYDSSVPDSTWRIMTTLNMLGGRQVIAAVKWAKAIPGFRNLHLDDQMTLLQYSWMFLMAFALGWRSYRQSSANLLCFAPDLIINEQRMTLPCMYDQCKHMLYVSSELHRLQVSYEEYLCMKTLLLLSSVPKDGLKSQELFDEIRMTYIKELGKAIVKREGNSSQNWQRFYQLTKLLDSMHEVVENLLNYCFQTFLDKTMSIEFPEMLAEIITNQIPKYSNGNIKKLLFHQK
# Sequence of Androgen receptor (Homo sapiens) (P10275 whole entry, looked up): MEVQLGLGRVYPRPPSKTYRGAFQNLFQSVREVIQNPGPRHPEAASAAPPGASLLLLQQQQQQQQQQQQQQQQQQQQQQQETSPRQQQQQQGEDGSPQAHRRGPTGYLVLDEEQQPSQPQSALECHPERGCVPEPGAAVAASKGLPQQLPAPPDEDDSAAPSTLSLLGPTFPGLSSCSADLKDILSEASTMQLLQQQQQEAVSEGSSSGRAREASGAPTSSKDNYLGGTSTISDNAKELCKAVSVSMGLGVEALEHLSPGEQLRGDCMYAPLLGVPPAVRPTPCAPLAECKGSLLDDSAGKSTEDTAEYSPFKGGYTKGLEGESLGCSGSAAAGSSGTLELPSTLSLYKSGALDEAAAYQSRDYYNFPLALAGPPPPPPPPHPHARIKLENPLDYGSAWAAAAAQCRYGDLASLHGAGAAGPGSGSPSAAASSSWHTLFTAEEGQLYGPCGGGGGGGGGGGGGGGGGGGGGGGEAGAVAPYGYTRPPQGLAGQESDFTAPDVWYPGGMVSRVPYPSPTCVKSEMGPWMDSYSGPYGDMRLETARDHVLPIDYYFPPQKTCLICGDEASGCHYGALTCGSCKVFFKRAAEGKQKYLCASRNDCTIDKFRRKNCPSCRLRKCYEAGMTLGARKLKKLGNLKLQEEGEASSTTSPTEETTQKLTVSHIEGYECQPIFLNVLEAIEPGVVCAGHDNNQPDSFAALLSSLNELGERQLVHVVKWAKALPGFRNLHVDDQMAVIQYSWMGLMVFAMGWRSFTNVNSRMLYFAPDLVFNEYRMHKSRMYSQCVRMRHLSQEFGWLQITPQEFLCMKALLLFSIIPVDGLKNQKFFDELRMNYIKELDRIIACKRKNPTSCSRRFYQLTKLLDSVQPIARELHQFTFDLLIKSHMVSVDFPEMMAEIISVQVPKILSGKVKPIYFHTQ
Compound,outcome [1],outcome [2],outcome [3],outcome [4],outcome [5],outcome [6],outcome [7],outcome [8],Potency [9],Potency [10],Potency [11],Potency [12],Potency [13],outcome [14],Potency [15],Potency [16],Potency [17],Potency [18],Potency [19]
CCCCOCCOCCSC#N,inactive,inactive,inactive,inactive,inactive,inactive,inactive,inactive,inactive,inactive,inactive,inactive,inactive,inactive,inactive,inactive,–,–,–
NC(=O)N/N=C/c1ccc([N+](=O)[O-])o1,inactive,inactive,inactive,inactive,inactive,inactive,inactive,inactive,inactive,inactive,inactive and 30.6 µM (active),inactive and 43.3 µM (active),29.8 µM (active) and inactive and 38.6 µM (active),inactive,inactive,inactive,inactive,–,–
CN/C(=C\[N+](=O)[O-])NCCSCc1ccc(CN(C)C)o1,inactive,inactive,inactive,inactive,inactive,inactive,inactive,inactive,inactive,inactive,inactive,inactive,inactive,inactive,inactive,inactive,–,–,–
CCCCCCCCCCCCCC(=O)OC(C)C,inactive,inactive,inactive,inactive,inactive,inactive,inactive,inactive,inactive,inactive,inactive,inactive,inactive,inactive,inactive,inactive,inactive,inactive,inactive
COc1ccc(C(=O)c2ccccc2)c(O)c1,inactive,inactive,inactive,inactive,inactive,inactive,inactive,inactive,inactive,inactive,inactive,inactive,–,inactive,inactive,inactive,inactive,inactive,inactive
C1CNCCN1,inactive,inactive,inactive,inactive,inactive,inactive,inactive,inactive,inactive,inactive,inactive,inactive and 62.9 µM (active),inactive and 62.9 µM (active),inactive,inactive,inactive,inactive,–,–
CCCCCCCC(=O)OCC(O)CO (stereo unspecified),inactive,inactive,inactive,inactive,inactive,inactive,inactive,inactive,inactive,inactive,inactive,inactive,inactive,inactive,inactive,inactive,inactive,–,–
CC(=O)Oc1ccccc1C(=O)O,inactive,inactive,inactive,inactive,inactive,inactive,inactive,inactive,inactive,inactive,inactive,inactive,inactive,inactive,inactive,inactive,–,inactive,inactive
C[C@]12CC[C@@H]3c4ccc(O)cc4C[C@@H](CCCCCCCCCS(=O)CCCC(F)(F)C(F)(F)F)[C@H]3[C@@H]1CC[C@@H]2O (stereo partly specified),inactive,inactive,inactive,inactive,inactive,inactive,inactive,inactive,inactive,1.23 µM (active),8.41 µM (active),11.9 µM (active) and inactive,6.68 µM (active),inactive,inactive,–,4.2 nM (active) and 0.7 nM (active),inactive,inactive
C=CCOC(=O)CC(C)C,inactive,inactive,inactive,inactive,inactive,inactive,inactive,inactive,inactive,inactive,inactive,inactive,inactive,inactive,inactive,inactive,inactive,–,–
CCc1cc(C(N)=S)ccn1,inactive,inactive,inactive,inactive,inactive,inactive,inactive,inactive,inactive,inactive,inactive,inactive,inactive,inactive,inactive,inactive,inactive,–,–
Oc1cccc(O)c1,inactive,inactive,inactive,inactive,inactive,inactive,inactive,inactive,inactive,inactive,inactive,inactive,inactive,inactive,inactive,inactive,inactive,–,–
COc1cc2c(c(OC)c1OC)-c1ccc(OC)c(=O)cc1[C@@H](NC(C)=O)CC2,inactive,inactive,inactive,inactive,inactive,inactive,inactive,inactive,inactive,–,66.8 nM (active) and 13.5 nM (active) and 7.7 nM (active),66.8 nM (active) and 12 nM (active) and 7.7 nM (active),84.1 nM (active) and 10.7 nM (active) and 7.7 nM (active),inactive,inactive,1.19 µM (active) and 172 nM (active),531 nM (active) and 135 nM (active) and 96.9 nM (active),0.0601 µM (active),inactive
COC1=CC(=O)C[C@@H](C)[C@]12Oc1c(Cl)c(OC)cc(OC)c1C2=O,inactive,inactive,inactive,inactive,inactive,inactive,inactive,inactive,inactive,inactive,26.6 µM (active) and 54 µM (active) and 27.3 µM (active),30.4 µM (active) and 30.6 µM (active),30.4 µM (active) and 27.3 µM (active),inactive,inactive,–,11.9 µM (active) and 27.1 µM (active) and 27.3 µM (active),–,–
